Experimental findings from PMC12820563, “FoxP3 forms a head-to-head dimer in vivo and stabilizes its multimerization on adjacent microsatellites” are described below.

In all, about 16,000 sequences were measured (“rpm ratio (pull-down/input)”: median about 0.5, highest 2% from about 5.5 on). For the sample, the highest values were picked, then their nearest neighbours and some sequences at random.

This experiment has as its target T1, MBP-FoxP3dN (Mus musculus, UniProt Q99JB6 188-423).
T1 sequence: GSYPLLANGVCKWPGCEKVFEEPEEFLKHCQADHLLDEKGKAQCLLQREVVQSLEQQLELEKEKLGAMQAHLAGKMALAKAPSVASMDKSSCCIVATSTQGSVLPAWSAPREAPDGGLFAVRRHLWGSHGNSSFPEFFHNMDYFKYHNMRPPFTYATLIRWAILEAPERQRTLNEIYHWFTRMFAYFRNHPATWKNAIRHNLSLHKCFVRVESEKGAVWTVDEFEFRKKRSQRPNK
Briefly: PD-seq (MBP pull-down with sequencing); 20 mM Tris-HCl pH 7.5, 100 mM NaCl, 1.5 mM MgCl2, 0.4 uM protein, 0.1 uM dsDNA library, 30 min, room temperature, amylose pull-down; high values mean tight binding. To be noted: protein: recombinant; tags: His6-MBP; chain copies: 2; dsDNA, one strand shown. Put shortly:
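A fragment of mouse FoxP3 or FoxP1 without its N-terminus, carrying a His6-MBP tag and produced in E. coli, was combined at 0.4 µM with a 0.1 µM degenerate double-stranded DNA library filled in with Klenow. The mixture sat for 30 min at room temperature in Tris pH 7.5 buffer containing NaCl and MgCl2. Protein–DNA complexes were captured on amylose resin, washed three times, and the DNA was freed with proteinase K, barcoded by PCR and sequenced on Illumina. Binding is expressed as reads-per-million enrichment of pull-down over input, with replicates pooled.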
As to “GATGATTGTTCTCCCAGCTGATGAATTCTTTTATTCGAGTAAACAAATTTTCCTAATCTTTCTGTTCAAGCGCCATCTAC”, the binding signal was 0.35 RPM ratio (pull-down/input).
Then “GATGATTGTTCTCCCAGCTGATGAATTTTGCGTGTCGAGTAAACAAATTTTCCTAATCTTTCTGTTCAAGCGCCATCTAC”, with 5.56 RPM ratio (pull-down/input); and “GATGATTGTTCTCCCAGCTGATGAATTGTTTGCTTCGAGTAAACAAATTTTCCTAATCTTTCTGTTCAAGCGCCATCTAC”, with 6.19 RPM ratio (pull-down/input); and “GATGATTGTTCTCCCAGCTGATGAATTTTAGTTATCGAGTAAACAAATTTTCCTAATCTTTCTGTTCAAGCGCCATCTAC”, with 1.33 RPM ratio (pull-down/input).
Then “GATGATTGTTCTCCCAGCTGATGAATTACCACCCTCGAGTAAACAAATTTTCCTAATCTTTCTGTTCAAGCGCCATCTAC”, with 0.312 RPM ratio (pull-down/input); and “GATGATTGTTCTCCCAGCTGATGAATTCCGCAAATCGAGTAAACAAATTTTCCTAATCTTTCTGTTCAAGCGCCATCTAC”, with 0.692 RPM ratio (pull-down/input).
Then “GATGATTGTTCTCCCAGCTGATGAATTAAGCGGATCGAGTAAACAAATTTTCCTAATCTTTCTGTTCAAGCGCCATCTAC”, with 0.341 RPM ratio (pull-down/input); and “GATGATTGTTCTCCCAGCTGATGAATTTATTTTATCGAGTAAACAAATTTTCCTAATCTTTCTGTTCAAGCGCCATCTAC”, with 3.67 RPM ratio (pull-down/input).
“GATGATTGTTCTCCCAGCTGATGAATTCTGTTGATCGAGTAAACAAATTTTCCTAATCTTTCTGTTCAAGCGCCATCTAC”: the binding signal was 6.26 RPM ratio (pull-down/input).
For “GATGATTGTTCTCCCAGCTGATGAATTTCTTTATTCGAGTAAACAAATTTTCCTAATCTTTCTGTTCAAGCGCCATCTAC”, the binding signal was 1.53 RPM ratio (pull-down/input).
Then “GATGATTGTTCTCCCAGCTGATGAATTAGAGCCCTCGAGTAAACAAATTTTCCTAATCTTTCTGTTCAAGCGCCATCTAC”, with 0.358 RPM ratio (pull-down/input); and “GATGATTGTTCTCCCAGCTGATGAATTTTGTCCGTCGAGTAAACAAATTTTCCTAATCTTTCTGTTCAAGCGCCATCTAC”, with 0.813 RPM ratio (pull-down/input); and “GATGATTGTTCTCCCAGCTGATGAATTGTGTTCTTCGAGTAAACAAATTTTCCTAATCTTTCTGTTCAAGCGCCATCTAC”, with 2.39 RPM ratio (pull-down/input).
Then “GATGATTGTTCTCCCAGCTGATGAATTGGGAAGGTCGAGTAAACAAATTTTCCTAATCTTTCTGTTCAAGCGCCATCTAC”, with 0.234 RPM ratio (pull-down/input).
As to “GATGATTGTTCTCCCAGCTGATGAATTGGTTGTGTCGAGTAAACAAATTTTCCTAATCTTTCTGTTCAAGCGCCATCTAC”, the binding signal is 5.42 RPM ratio (pull-down/input).
Then “GATGATTGTTCTCCCAGCTGATGAATTGGCGGCCTCGAGTAAACAAATTTTCCTAATCTTTCTGTTCAAGCGCCATCTAC”, with 0.449 RPM ratio (pull-down/input); and “GATGATTGTTCTCCCAGCTGATGAATTTATTGTATCGAGTAAACAAATTTTCCTAATCTTTCTGTTCAAGCGCCATCTAC”, with 5.25 RPM ratio (pull-down/input).
Then “GATGATTGTTCTCCCAGCTGATGAATTACAGCATTCGAGTAAACAAATTTTCCTAATCTTTCTGTTCAAGCGCCATCTAC”, with 5.18 RPM ratio (pull-down/input).
Then “GATGATTGTTCTCCCAGCTGATGAATTATGCAGCTCGAGTAAACAAATTTTCCTAATCTTTCTGTTCAAGCGCCATCTAC”, with 3.11 RPM ratio (pull-down/input).
For “GATGATTGTTCTCCCAGCTGATGAATTTGTGATGTCGAGTAAACAAATTTTCCTAATCTTTCTGTTCAAGCGCCATCTAC”, the binding signal is 5.62 RPM ratio (pull-down/input).
Then “GATGATTGTTCTCCCAGCTGATGAATTGCGCAACTCGAGTAAACAAATTTTCCTAATCTTTCTGTTCAAGCGCCATCTAC”, with 6.43 RPM ratio (pull-down/input); and “GATGATTGTTCTCCCAGCTGATGAATTGGCATTTTCGAGTAAACAAATTTTCCTAATCTTTCTGTTCAAGCGCCATCTAC”, with 3.38 RPM ratio (pull-down/input).
Then “GATGATTGTTCTCCCAGCTGATGAATTGTTTACTTCGAGTAAACAAATTTTCCTAATCTTTCTGTTCAAGCGCCATCTAC”, with 7.35 RPM ratio (pull-down/input); and “GATGATTGTTCTCCCAGCTGATGAATTGGATGGCTCGAGTAAACAAATTTTCCTAATCTTTCTGTTCAAGCGCCATCTAC”, with 0.46 RPM ratio (pull-down/input); and “GATGATTGTTCTCCCAGCTGATGAATTGGCGAATTCGAGTAAACAAATTTTCCTAATCTTTCTGTTCAAGCGCCATCTAC”, with 0.898 RPM ratio (pull-down/input).
Turning to “GATGATTGTTCTCCCAGCTGATGAATTGAATGTGTCGAGTAAACAAATTTTCCTAATCTTTCTGTTCAAGCGCCATCTAC”, the binding signal was 1.26 RPM ratio (pull-down/input).
Then “GATGATTGTTCTCCCAGCTGATGAATTCTAGCCTTCGAGTAAACAAATTTTCCTAATCTTTCTGTTCAAGCGCCATCTAC”, with 1.89 RPM ratio (pull-down/input); and “GATGATTGTTCTCCCAGCTGATGAATTATGTTCTTCGAGTAAACAAATTTTCCTAATCTTTCTGTTCAAGCGCCATCTAC”, with 1.3 RPM ratio (pull-down/input).
As to “GATGATTGTTCTCCCAGCTGATGAATTCTGTATTTCGAGTAAACAAATTTTCCTAATCTTTCTGTTCAAGCGCCATCTAC”, the binding signal was 4.09 RPM ratio (pull-down/input).
As to “GATGATTGTTCTCCCAGCTGATGAATTTGTATGCTCGAGTAAACAAATTTTCCTAATCTTTCTGTTCAAGCGCCATCTAC”, the binding signal is 6.51 RPM ratio (pull-down/input).
Then “GATGATTGTTCTCCCAGCTGATGAATTAGTGCATTCGAGTAAACAAATTTTCCTAATCTTTCTGTTCAAGCGCCATCTAC”, with 7.28 RPM ratio (pull-down/input).
Then “GATGATTGTTCTCCCAGCTGATGAATTTGCTGCTTCGAGTAAACAAATTTTCCTAATCTTTCTGTTCAAGCGCCATCTAC”, with 3.05 RPM ratio (pull-down/input); and “GATGATTGTTCTCCCAGCTGATGAATTGTATAACTCGAGTAAACAAATTTTCCTAATCTTTCTGTTCAAGCGCCATCTAC”, with 0.812 RPM ratio (pull-down/input); and “GATGATTGTTCTCCCAGCTGATGAATTGATAATCTCGAGTAAACAAATTTTCCTAATCTTTCTGTTCAAGCGCCATCTAC”, with 0.411 RPM ratio (pull-down/input).
Then “GATGATTGTTCTCCCAGCTGATGAATTATTTATTTCGAGTAAACAAATTTTCCTAATCTTTCTGTTCAAGCGCCATCTAC”, with 2.74 RPM ratio (pull-down/input); and “GATGATTGTTCTCCCAGCTGATGAATTACACATATCGAGTAAACAAATTTTCCTAATCTTTCTGTTCAAGCGCCATCTAC”, with 0.87 RPM ratio (pull-down/input); and “GATGATTGTTCTCCCAGCTGATGAATTGTATCTTTCGAGTAAACAAATTTTCCTAATCTTTCTGTTCAAGCGCCATCTAC”, with 1.68 RPM ratio (pull-down/input).
For the sequence “GATGATTGTTCTCCCAGCTGATGAATTTCTTGTGTCGAGTAAACAAATTTTCCTAATCTTTCTGTTCAAGCGCCATCTAC”, the binding signal was 1.59 RPM ratio (pull-down/input).
As for “GATGATTGTTCTCCCAGCTGATGAATTATGTTAGTCGAGTAAACAAATTTTCCTAATCTTTCTGTTCAAGCGCCATCTAC”, the binding signal is 5.81 RPM ratio (pull-down/input).
Then “GATGATTGTTCTCCCAGCTGATGAATTTGTTGCCTCGAGTAAACAAATTTTCCTAATCTTTCTGTTCAAGCGCCATCTAC”, with 7.02 RPM ratio (pull-down/input).
